High-throughput results: PubChem, several laboratories
A selection: hits, their analogues and other compounds. The true share with any hit is near 32%.
CYP2C9 activ = human CYP2C9 activators, primary screen, biochemical, luminescence | Cytochrome P450 2C9 (Homo sapiens), P11712 | recombinant CYP2C9, luciferin-H conversion; active compounds read high; factor 1 = untreated enzyme, 0 = blocked | activation factor at 5 µM | hit rate 1.4% among 96,000 | AID 1024, 2008;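 active = activation factor of 2 or more for CYP2C9 at a 5 µM dose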
Target sequence (P11712 whole entry, looked up): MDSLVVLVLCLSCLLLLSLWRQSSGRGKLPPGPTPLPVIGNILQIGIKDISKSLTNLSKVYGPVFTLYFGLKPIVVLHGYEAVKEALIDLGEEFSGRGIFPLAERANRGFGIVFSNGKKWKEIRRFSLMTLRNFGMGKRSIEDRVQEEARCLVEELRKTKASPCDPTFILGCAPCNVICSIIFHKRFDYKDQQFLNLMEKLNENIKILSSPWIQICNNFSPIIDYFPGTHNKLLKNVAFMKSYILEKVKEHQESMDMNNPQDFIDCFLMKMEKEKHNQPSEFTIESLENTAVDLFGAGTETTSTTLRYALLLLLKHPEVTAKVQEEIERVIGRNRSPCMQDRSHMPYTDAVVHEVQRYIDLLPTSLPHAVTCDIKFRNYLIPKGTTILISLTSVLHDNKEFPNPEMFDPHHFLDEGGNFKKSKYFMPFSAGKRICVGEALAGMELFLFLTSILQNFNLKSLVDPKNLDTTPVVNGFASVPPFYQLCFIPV
CYP2C19 activ = human CYP2C19 activators, primary screen, biochemical, luminescence | activation factor at 5 µM | 96,000 tested, under 10 active | AID 1025, 2008 | recombinant CYP2C19, luciferin-H EGE luminescence; active compounds read high; 0 = fully inhibited enzyme, 1 = untreated enzyme;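 active = activation factor of at least 2 at 5 µM in the primary screen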
CYP2C9 inh = blockers of cytochrome P450 2C9 activity – biochemical, luminescence, ADME assay, primary screen | P11712 | CYP2C9 Supersomes, luciferin-H conversion | inhibition, % at 5 µM | hit rate 20% among 96,000;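 active = blocking of liver enzyme CYP2C9 beyond about 50% at 5 µM, limit read from the data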
PostGolgi ctrl = growth inhibition of yeast control strain, primary screen, counter-screen for post-Golgi transport modulator project; efflux-deficient yeast background strain, growth absorbance A615, 16 h; inhibition, % at 10 µM; hit rate 5% among 98,000
CYP2C19 inh = blockers of cytochrome P450 2C19 activity – biochemical, luminescence, ADME assay, primary screen | inhibition, % at 5 µM | hit rate 21% among 96,000 | AID 778, 2007 | P33261 | CYP2C19 Supersomes, luciferin-H EGE luminescence, 30 min;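 active = CYP2C19 inhibition above a set limit at 5 µM in the primary screen, cut at about 50% in these data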
PostGolgi yeast = phenotypic screen on post-Golgi transport, primary screen. post-Golgi transport phenotypic cell assay. inhibition, % at 10 µM. hit rate 0.9% among 98,000. AID 739, 2007;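 note: yeast cells grown in 1536-well plates; yeast grown about 18 h at 30C before absorbance read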
Large screens that a line does not name were inactive. Cut-off read from the data, not from the text of the source, unless noted: active = inhibition above about 30%; inactive = the rest.

O=C(O)CSc1cccc2cccnc12	none
O=C1NC2(CCCc3ccccc32)C(=O)N1CCOc1ccc(Br)cc1 (configuration not stated)	none
C/C(=N\OC(=O)c1ccc(Cl)cc1)c1nccs1	none
O=C(/C=C/c1cc([N+](=O)[O-])ccc1OC(F)F)NCc1ccc(F)cc1	none
COc1ccccc1N1CCN(C(=O)CN(c2ccc(C)c(C)c2)S(C)(=O)=O)CC1	none
O=C(NCCc1c[nH]c2ccccc12)Nc1cccc2ccccc12	CYP2C19 inh 86
CCc1nnc(NC(=O)CSc2nnc(-c3cccnc3)n2CC)s1	none
COc1cc(Sc2ccc(C)cc2)c(OC)cc1N	CYP2C19 inh 68
N#CC1=C2SCN(Cc3ccco3)CN2C(=O)CC1c1ccc(Cl)cc1 (configuration not stated)	CYP2C9 inh 70.2, CYP2C19 inh 61.3
Cc1ccc(-n2cc3c(=O)n(C)c(=O)n(C)c3c2)cc1C	none
CCc1ccc(NS(=O)(=O)c2cccs2)cc1	CYP2C9 inh 67, CYP2C19 inh 56
C=CCNC(=O)CCCOc1cc(C)ccc1C	none
CC1(C)CC(=O)C(C=NCC2CCN(C(=O)Nc3ccc(Cl)c(Cl)c3)CC2)=C(O)C1	PostGolgi ctrl 38
CCOc1ccc(-c2cc(CCCC(=O)NCCc3ccccc3)no2)cc1	CYP2C9 inh 50
O=C(CC1CCCCC1)NC1CCCC1	none
CN1C(=O)N(C)C2C1N(CN1CCCCC1)C(=O)N2CN1CCCCC1 (configuration not stated)	none
CCOc1ccc(-c2noc(-c3cccnc3)n2)cc1OC	none
O=C(NC1CC1)c1ccc(CSCc2cccc(F)c2)o1	none
CCOC(=O)c1c(NC(=O)C(C)NCc2ccco2)sc2c1CCC(C)C2 (configuration not stated)	none
Cc1ccc(S(=O)(=O)N2CCN(C(=O)c3ccccc3)C2C(C)C)cc1 (configuration not stated)	PostGolgi ctrl 31
CCOc1ccc(OCCSc2nnnn2-c2ccccc2)cc1	CYP2C9 inh 50.4
Cc1ccc(CNc2ccc(N3CCOCC3)cc2)s1	CYP2C19 inh 65
CCc1ccccc1NC(=O)c1cc(C2CC2)on1	CYP2C9 activ 2.4
O=C(O)CCn1c2c(c3ccccc31)CCCC2	PostGolgi ctrl 48
CS(=O)(=O)N1CCc2cc(-c3csc(NC(=O)C(c4ccccc4)c4ccccc4)n3)ccc21	CYP2C9 inh 58
CCOC(=O)N1CCC(N(CCCOC)C(=O)Nc2cccc(OC)c2)CC1	none
CCOC(=O)N1CCC(NC(=O)c2cnn3c(C(F)(F)F)cc(-c4cccc(OC)c4)nc23)CC1	CYP2C9 inh 58, CYP2C19 inh 61 (no result: PostGolgi ctrl, PostGolgi yeast)
COc1ccccc1OCC(=O)Sc1ccc(C)cc1	none
CC1(C)Cc2c(sc3nc(SCC(=O)NCc4ccco4)n(-c4ccccc4)c(=O)c23)CS1	CYP2C9 inh 53.9
CCOC(=O)C1CCN(C(=O)Cn2cccc2C(=O)c2ccccc2)CC1	none
COC(=O)c1ccc(NC(=O)C2CC2)o1	none
CCC12CCCN3CCC4(C(=C(C(=O)OC)C1)Nc1ccccc14)C32 (configuration not stated)	CYP2C9 inh 58, CYP2C19 inh 63
O=C1C2CC=CCC2C(=O)N1CC(=O)N(Cc1ccccc1)C1CCS(=O)(=O)C1 (configuration not stated)	none
COC(=O)c1cccc(-n2nnnc2SCC(=O)Nc2cc(C)on2)c1	CYP2C9 inh 52, CYP2C19 inh 51
CC(=O)Nc1ccc(S(=O)(=O)N2CCCc3ccccc32)cc1	none
CCN1C(=O)c2cccc3c(S(=O)(=O)Nc4c(C)n(C)n(-c5ccccc5)c4=O)ccc1c23	CYP2C9 inh 58
Cc1nnc(SCC(=O)Nc2sccc2C(N)=O)n1Cc1ccccc1	CYP2C9 activ 2.3, PostGolgi ctrl 31.9, CYP2C19 inh 75.6
Cc1ccc(-c2cc(C(=O)NCc3cnn(C)c3C)c3cc(Br)ccc3n2)cc1	CYP2C9 inh 63, PostGolgi ctrl 50
CCC(Sc1nc2cc3c(cc2c(=O)n1Cc1ccco1)OCO3)C(=O)Nc1cccc(OC)c1 (configuration not stated)	CYP2C9 inh 60.0
FC(F)(F)c1ccc(-n2ccnc2)nc1	CYP2C19 inh 51.6
CCC(C)Cn1c(C)nc2ccccc21 (configuration not stated)	CYP2C19 inh 52
CCN(CC)CCCN(Cc1cc2ccc(C)c(C)c2[nH]c1=O)C(=O)NC1CCCCC1	none
CCCCn1nnnc1NCc1cccs1	CYP2C19 inh 64.7
COc1ccc(NC(=O)CSc2ccc3c(c2)OCCO3)cc1OC	CYP2C9 inh 64
O=C1CSC(c2nn(-c3ccccc3)cc2-c2cc3ccccc3oc2=O)N1Cc1ccco1 (configuration not stated)	CYP2C9 inh 84, CYP2C19 inh 55
CCc1ccc(NC(=O)C2(c3ccccc3)CC2(Cl)Cl)cc1 (configuration not stated)	PostGolgi ctrl 31
CC(C)(C)OC(=O)NCCc1nnc(SCC(N)=O)o1	none
CCCc1c(C(=O)OCC)[nH]c2c1C(=O)CCC2	none
CCOC(=O)Nc1ccc(S(=O)(=O)NCc2ccccc2)cc1	none
O=C(NNC(=O)c1ccccc1O)c1ccc(Cl)cc1	none
CN(C)c1nc(SCc2ccc(Cl)cc2)nc2c1CCCC2	CYP2C9 inh 85.6, PostGolgi ctrl 36.9, CYP2C19 inh 68.8
CC(=O)/C(=C/N(C)C)Sc1ccc(C)cc1	CYP2C19 inh 73.4
c1ccc(-c2nnc3sc(CN4CCc5ccccc54)cn23)cc1	none (no result: CYP2C9 activ, CYP2C19 activ, CYP2C9 inh, CYP2C19 inh)
O=S(=O)(Nc1ccncc1)c1ccccc1	none
CCn1c(SCC(=O)N2CCOCC2)nc2sc3c(c2c1=O)CCCC3	CYP2C9 inh 66
O=C(CCc1ccccc1)N1CCN(c2ccc(Cl)cc2)CC1	CYP2C19 inh 50
Cc1cccc(-n2cnc(C(=O)NC3CCCCCC3)c2)n1	none
CCC(C)c1c(O)nc(SCC(=O)Nc2ccccc2)[nH]c1=O (configuration not stated)	CYP2C9 inh 76, CYP2C19 inh 73
CCn1c(SCC(=O)N2CCOCC2)nc2oc3c(Cl)cc(Cl)cc3c(=O)c2c1=O	none
Cc1nc(-c2ccccc2)nc2[nH]c(C(C)C)cc(=O)c12	CYP2C9 inh 80.8
